# Screening results: PubChem, National Center for Advancing Translational Sciences (NCATS)
# This is a sample that favours compounds with a hit; in the whole collection about 11% have one here.
# AmpC detergent: AmpC beta-lactamase inhibition with detergent present. hit rate 0.041% among 370,000. Potency, µM (series often up to 114 µM), without a hit: at the top dose activity change, negative = inhibition, actives largely listed as inhibitors. AID 485294. P00811. AmpC hydrolysis of nitrocefin, absorbance 480 nm, 0.01% Triton;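 further: 0% = no-compound wells and -100% = no-enzyme wells; nearly all actives have a fitted effect of over 25% in size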
# Target sequence (P00811 whole entry, looked up): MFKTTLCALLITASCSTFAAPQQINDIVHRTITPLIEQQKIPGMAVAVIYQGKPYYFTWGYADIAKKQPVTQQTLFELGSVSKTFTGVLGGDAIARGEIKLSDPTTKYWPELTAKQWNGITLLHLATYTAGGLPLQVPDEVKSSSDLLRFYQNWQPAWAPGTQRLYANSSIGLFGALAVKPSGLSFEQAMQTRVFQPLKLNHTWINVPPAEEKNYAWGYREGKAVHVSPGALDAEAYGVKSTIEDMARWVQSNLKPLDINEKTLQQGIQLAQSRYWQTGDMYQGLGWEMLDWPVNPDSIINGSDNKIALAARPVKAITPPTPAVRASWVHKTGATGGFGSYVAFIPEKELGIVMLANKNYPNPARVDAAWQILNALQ
#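 20 mM phosphate pH 7.0 + 0.01% (detergent screen) or 0.0001% Triton X-100; 5.3 nM AmpC reagent; cpd preinc 15 min RT; nitrocefin (800 uM stock) to start; A480 q20 s × 4 min; Activity was normalised to no-enzyme and no-compound control wells.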
# Pf growth 48h: inhibits P. falciparum growth in the first generation, 48 h; P. falciparum luciferase growth in erythrocytes, 48 h; Potency, µM (highest dose often 28.7 µM), for the others: top-dose activity change, negative = inhibition, most hits filed as inhibitors; hit rate 5.9% among 310,000; AID 504832
#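 Parasite viability was followed by luminescence of a genomically integrated firefly luciferase. Cultures held 0.1% parasitemia at 2% hematocrit (final), incubated under 5% CO2 at 37 C.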
# AmpC no deterg: AmpC beta-lactamase inhibition without detergent | AmpC nitrocefin hydrolysis, absorbance 480 nm, 0.0001% Triton | Potency, µM (highest dose often 57.1 µM), without a hit: at the top dose activity change, negative = inhibition, hits mostly inhibitors | hit rate 0.52% among 330,000 | P00811;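 further: plate controls were no compound for no effect and no enzyme for full effect; nearly all actives have a fitted effect of over 20% in size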
#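 20 mM phosphate pH 7.0 + 0.01% (detergent screen) or 0.0001% Triton X-100; 5.3 nM AmpC reagent; cpd preinc 15 min RT; nitrocefin (800 uM stock) to start; A480 q20 s × 4 min; Activity was normalised to no-enzyme and no-compound control wells.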
# AMA1 RON2 block: AMA1-RON2 (P. falciparum) interaction inhibition; AlphaScreen AMA1-biotinylated RON2 peptide binding; Potency, µM (highest dose often 58.2 µM), without a hit: at the highest dose activity change, negative = inhibition, hits mostly inhibitors; hit rate 0.2% among 360,000;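 further: 0% = vehicle wells and -100% = peptide control; nearly all actives have a fitted effect of over 45% in size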
#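 AMA1 (3D7) with his tag at 25 nM final met compounds first, then biotinylated RON2 peptide at 25 nM; detection used donor plus acceptor beads, 10 µg/mL apiece, read by AlphaScreen after 30 min at room temperature.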
# HCV inh: inhibitors of hepatitis C virus infection; Huh7.5.1 HCVcc-Cre infection, luciferase reporter, 44 h; Potency, µM (top dose mostly 41.8 µM), for inactives: top-dose activity change, negative = inhibition, actives largely listed as inhibitors; hit rate 3.4% among 340,000; AID 651820
#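 Compounds are dispensed onto cells plated 4 h earlier at 1,000 per well, with HCVcc-Cre virus (about 0.5 moi) added next. Following 44 h of culture, luminescent signal is measured for 15 sec after 15 min with substrate at room temperature.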
# Pf growth 96h: P. falciparum growth inhibition at 96 hour, primary screen for plastid delayed-death inhibitors. P. falciparum luciferase reporter growth, 96 h. Potency, µM (highest dose often 28.7 µM), inactives show at the highest dose activity change, negative = inhibition, actives largely listed as inhibitors. hit rate 6.9% among 320,000. AID 504834
#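 Plates of compound plus infected erythrocytes (2% hematocrit, 0.05% parasitemia final) incubate 96 hours, 37 C, 5% CO2. Detection reagent added; reduced luminescence from the parasites' luciferase reporter flags inhibition.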
# Active calls of the source: *; ? = inconclusive; nt = no result given; ! = not confirmed by another sample; [ ] = another dose, or the depositor's remark. The call rests on the fitted dose curve; in most records, active means well fitted curve in the direction sought with a large enough effect; inconclusive means small, poorly fitted or top-dose-only effect, or another doubt; inactive means no such curve, though single readings can be large; an effect the other way counts as inactive or inconclusive. Unless noted, on the % scale 0 is the no-effect control and ±100 the full control effect; potency means the concentration at half of the fitted maximal effect.
SMILES,AmpC detergent,Pf growth 48h,AmpC no deterg,AMA1 RON2 block,HCV inh,Pf growth 96h
COc1ccc(Cl)cc1NC(=O)CNC(c1ccccc1)c1ccccc1,2.3%,?,-18.9%,4.3%,?,1.65µM*
COc1ccc(CCC(=O)Nc2ccc(S(=O)(=O)NC3=NCCCCC3)cc2)cc1,nt,nt,nt,0.6%,nt,nt
CCCCn1c(N)c(-c2nc3ccccc3s2)c2c([N+](=O)[O-])nn(CC)c(=O)c21,0.2%,-6.3%,-23.1%,-9.1%,?,nt
Cc1ccc(C)c(N2N=C(C(=O)Nc3ccccc3N3CCOCC3)CCC2=O)c1,4.1%,11.7µM*,153.7%,-5.7%,?,?
CC1CCCCN1C(=O)c1cc2nc(-c3ccccc3)cc(-c3ccccc3)n2n1 (centres undefined),-7.3%,8.28µM*,56.4%,54.6%,11.2µM*,?
COc1ccc(-n2nc(C(=O)N(C)C)nc2-c2ccccc2)cc1,?,16.3%,-0.6%,12.7%,22.4%,9.28µM*
Cc1nn(-c2ccccc2)c(N2CCCC2)c1/C=N/Nc1ccc(S(=O)(=O)Nc2ccccc2)cc1[N+](=O)[O-],9.6%,3.29µM*,-4.9%,?,-27.2%,?
CCN(CC)C(=O)[C@H]1C[C@H](CC(=O)NCc2cccc(C(F)(F)F)c2)C(=O)N2CCc3c([nH]c4ccc(Cl)cc34)[C@]12C,nt,nt,151.4%,4.7%,?,nt
CCn1c(SCC(=O)NNC(=O)Cc2ccccc2)nnc1-c1ccncc1,-5.5%,1.47µM*,173.9%,42.8%,4.9%,0.329µM*
CCN(CC)CCCNC(=O)C1CCN(c2ncnc3c2sc2cccc(F)c23)CC1,1.9%,?,37.8%,2.9%,?,1.85µM*
O=C(C[n+]1ccc2ccccc2c1)c1ccc(NC(=O)c2ccccc2)cc1,5.9%,13.1µM*,5.0%,-3.6%,-13.5%,50.8%
COC(=O)c1c(NC(=O)COc2ccc(Cl)cc2)sc2c1CC(C)(C)NC2(C)C,-8.8%,?,49.8%,-2.1%,11.2µM*,?
O=C(NO)c1ccc(OC(F)F)cc1,5.1%,10.4µM*,-2.8%,-7.0%,-15.6%,?
CC(=O)c1c(C)oc2c1cc(NS(=O)(=O)c1ccc(Cl)c(C)c1)c1ccccc12,9.0%,nt,nt,nt,nt,nt
O=C(N/N=C/c1c(O)ccc2ccccc12)c1cccc(C(F)(F)F)c1,-9.0%,3.7µM*,-43.0%,27.9%,?,2.62µM*
CC1(S(=O)(=O)O)CC(=O)c2ccccc2C1=O (centres undefined),-13.8%,14.7µM*,-24.0%,33.4%,-52.2%,1.65µM*
CCc1cc2c(=O)[nH]c(N3CCCC3)nc2s1,-15.6%,91.7%,-16.5%,9.0%,8.4%,88.3%
CN(C)c1ccc(/C=C/c2cc[n+]([O-])cc2)cc1,-5.0%,66.0%,-8.9%,nt,nt,2.08µM*
O=C(Cn1cnc2onc(-c3ccc(F)cc3)c2c1=O)Nc1ccc(F)c(Cl)c1,-7.8%,nt,nt,nt,nt,nt
CCc1ccc(C(=O)COC(=O)c2cc([N+](=O)[O-])ccc2N2CCOCC2)cc1,-17.3%,?,-0.2%,-14.5%,1µM*,?
CC(C)(C)[C@H](NC(=O)c1ccc(N)c(Cl)c1)C(=O)N1CCC[C@H]1C(=O)N[C@H](C#N)Cc1nn[nH]n1,?,?,-15.1%,nt,nt,?
COc1cccc(-c2nc(CS(=O)(=O)CC(=O)N3CCN(c4ccccc4)CC3)c(C)o2)c1,19.6%,nt,nt,nt,nt,nt
CCN(CC)C(=O)CC(c1ccc(OC)cc1)c1c(OC)cc(OC)c2ccc(=O)oc12 (centres undefined),-7.6%,10.4µM*,132.0%,-12.2%,0.9%,?
Cc1nnc2c3ccccc3nc(Nc3ccccc3C(=O)O)n12,5.5%,nt,nt,nt,nt,nt
CCCCn1c(=O)c2oc3ccccc3c2n(Cc2cccc(F)c2)c1=O,7.9%,nt,nt,nt,nt,nt
SMILES,AmpC detergent,Pf growth 48h,AmpC no deterg,AMA1 RON2 block,HCV inh,Pf growth 96h
CC1Sc2ccc(S(=O)(=O)N3CCC(C(=O)NCc4ccccc4)CC3)cc2NC1=O (centres undefined),-6.7%,?,-10.7%,-12.0%,?,1.04µM*
COc1ccc2c(c1)sc1ncc(C(=O)NCc3ccc(Cl)cc3)c(=O)n12,15.7%,nt,nt,nt,nt,nt
COc1ccc(NC(=O)CSc2nncn3c2cc2occc23)c(OC)c1,-10.4%,nt,nt,nt,nt,nt
NCCOc1ccc(C23CC4CC(CC(C4)C2)C3)cc1,?,52.3%,33.8%,-8.9%,?,148.5%
CC(C)C(NC=C1C(=O)OC(C)(C)OC1=O)C(=O)O (centres undefined),-7.1%,18.8%,-1.5%,15.4%,-2.4%,nt
COc1ccc(NC(C)C(=O)Nc2ccc(C#N)cc2)cc1Cl (centres undefined),-6.2%,nt,-25.0%,-6.9%,0.7%,2.33µM*
Cc1ccc(Cn2c(-c3nonc3N)nc3ccccc32)cc1,1.8%,-0.1%,-36.2%,22.9%,-7.0%,nt
Cc1cc(Br)ccc1NC(=O)C1CCN(S(=O)(=O)c2cccc3nsnc23)CC1,-9.8%,nt,nt,nt,nt,nt
CCCCNC(=O)CC1N=C2c3ccccc3N=C(SCC(=O)Nc3ccc(OC)cc3)N2C1=O (centres undefined),?,?,-18.2%,-5.4%,-1.2%,10.4µM*
COc1cccc(-c2nnc(SCC(N)=O)n2-c2ccc(Cl)cc2)c1,-1.9%,-1.7%,14.8%,-1.2%,7.7%,nt
COc1cc(C(=O)N[C@H](C(=O)NC2CCCCCC2)C(C)C)cc(OC)c1OC,1.0%,nt,0.9%,-2.9%,12.4%,11.7µM*
CC1(CCc2ccc3c(c2)OCO3)NCCc2c1[nH]c1ccccc21 (centres undefined),5.3%,10.4µM*,-5.4%,-4.2%,11.2µM*,?
Clc1ccc(CNc2ccc(N3CCN(Cc4ccccc4)CC3)cc2)cc1,-0.6%,-3.2%,24.7%,7.94µM*,10µM*,9.28µM*
CCC(=O)Nc1ccc(N2CCN(Cc3ccccc3)CC2)cc1,?,?,-8.5%,0.0%,6.3%,12.8%
COc1ccc(O)c(C(=O)c2cc(C#N)c(=O)n(-c3ccc(Cl)cc3)c2)c1,-4.8%,7.38µM*,-23.4%,-3.0%,?,5.86µM*
O=c1c2c(-c3ccc(Cl)cc3)ccnc2[nH]n1-c1ccccc1,-2.7%,nt,nt,nt,nt,nt
Fc1cccc(Cc2noc(CN3CCCCC3c3ccccn3)n2)c1 (centres undefined),-4.4%,-23.8%,-16.2%,33.3%,10.8%,8.28µM*
CCC(C)Sc1ccc([C@H]2N[C@@](CC(C)C)(C(=O)OC)[C@H]3C(=O)N(C)C(=O)[C@@H]23)cc1 (some centres undefined),?,?,241.9%,15.8%,-5.5%,?
Cc1ccc(Cn2c(CNS(=O)(=O)c3ccc(C(C)(C)C)cc3)nc3cccnc32)cc1,-0.6%,nt,nt,nt,nt,nt
CCCCOc1ccc(-c2cnc3ccccc3n2)cc1,-11.4%,204.5%,-20.0%,-20.8%,16.0%,?
